Test results published in PubChem BioAssay AID1159580 (chemical genetic matrix, 2015).
Among all 5,500 compounds or so, about 2,000 (36%) were called active. Inconclusive results (about 18%) are left out. Rule as the data show it: active = normalized growth mostly below about 0.91 (no sharp cut-off); inconclusive = no clear call, values can overlap the other calls; inactive = mostly above about 0.92. This is one part of the list.

Experiment: chemical genetic growth profiling, strain panel (AID 1159580);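 also: tested at 20 µM; growth read once vehicle control cultures reached saturation at 30 °C; 1 = growth at the plate median or of vehicle wells; lower values mean less growth of the strain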
Conditions: growth OD

Measured: normalized growth

C[C@H]1OC(n2cc(F)c(=O)[nH]c2=O)C(O)[C@@H]1O (stereo partly specified)
inactive: S. cerevisiae deletion strains, locus YAL013W, strain DEP1, stronger effect = lower value 1 | S. cerevisiae deletion strains, locus YBR021W, strain FUR4, stronger effect = lower value 1 | S. cerevisiae deletion strains, locus YBR229C, strain ROT2, stronger effect = lower value 1.01 | S. cerevisiae deletion strains, locus YCL029C, strain bik1, stronger effect = lower value 0.973 | S. cerevisiae deletion strains, locus YDL035C, strain GPR1, stronger effect = lower value 1 | S. cerevisiae deletion strains, locus YDL074C, strain BRE1, stronger effect = lower value 1.02 | S. cerevisiae deletion strains, locus YDL101C, strain DUN1, stronger effect = lower value 1 | S. cerevisiae deletion strains, locus YDL134C, strain PPH21, stronger effect = lower value 1 | S. cerevisiae deletion strains, locus YDL185W, strain tfp1, stronger effect = lower value 0.97 | S. cerevisiae deletion strains, locus YDL192W, strain arf1, stronger effect = lower value 0.97 | S. cerevisiae deletion strains, locus YDR101C, strain arx1, stronger effect = lower value 1 | S. cerevisiae deletion strains, locus YDR150W, strain NUM1, stronger effect = lower value 0.982 | S. cerevisiae deletion strains, locus YDR162C, strain NBP2, stronger effect = lower value 1.04 | S. cerevisiae deletion strains, locus YDR318W, strain mcm21, stronger effect = lower value 0.973 | S. cerevisiae deletion strains, locus YDR388W, stronger effect = lower value 0.986 | S. cerevisiae deletion strains, locus YDR502C, strain sam2, stronger effect = lower value 1 | S. cerevisiae deletion strains, locus YEL061C, strain CIN8, stronger effect = lower value 1 | S. cerevisiae deletion strains, locus YER110C, stronger effect = lower value 0.948 | S. cerevisiae deletion strains, locus YER155C, strain BEM2, stronger effect = lower value 0.995 | S. cerevisiae deletion strains, locus YER167W, strain BCK2, stronger effect = lower value 0.989 | S. cerevisiae deletion strains, locus YGL078C, strain dbp3, stronger effect = lower value 0.979 | S. cerevisiae deletion strains, locus YGL086W, strain mad1, stronger effect = lower value 0.957 | S. cerevisiae deletion strains, locus YGL248W, strain PDE1, stronger effect = lower value 1.01 | S. cerevisiae deletion strains, locus YGR078C, strain PAC10, stronger effect = lower value 1.02 | S. cerevisiae deletion strains, locus YGR135W, strain pre9, stronger effect = lower value 1 | S. cerevisiae deletion strains, locus YGR229C, strain SMI1, stronger effect = lower value 1.03 | S. cerevisiae deletion strains, locus YGR252W, strain gcn5, stronger effect = lower value 1.01 | S. cerevisiae deletion strains, locus YHR030C, strain SLT2, stronger effect = lower value 0.996 | S. cerevisiae deletion strains, locus YHR079C, strain IRE1 (second series), stronger effect = lower value 0.985 | S. cerevisiae deletion strains, locus YHR094C, strain hxt1, stronger effect = lower value 0.968 | S. cerevisiae deletion strains, locus YHR129C, strain ARP1, stronger effect = lower value 1 | S. cerevisiae deletion strains, locus YHR200W, strain rpn10, stronger effect = lower value 0.969 | S. cerevisiae deletion strains, locus YIL066C, strain RNR3, stronger effect = lower value 0.99 | S. cerevisiae deletion strains, locus YIL073C, strain SPO22, stronger effect = lower value 0.894 | S. cerevisiae deletion strains, locus YIL125W, strain kgd1, stronger effect = lower value 0.973 | S. cerevisiae deletion strains, locus YIR030C, strain dcg1, stronger effect = lower value 0.982 | S. cerevisiae deletion strains, locus YJL095W, strain BCK1, stronger effect = lower value 1.04 | S. cerevisiae deletion strains, locus YJL134W, strain LCB3, stronger effect = lower value 1.01 | S. cerevisiae deletion strains, locus YJL168C, strain set2, stronger effect = lower value 0.993 | S. cerevisiae deletion strains, locus YJL187C, strain SWE1 (second series), stronger effect = lower value 1.01 | S. cerevisiae deletion strains, locus YJR043C, strain POL32, stronger effect = lower value 0.993 | S. cerevisiae deletion strains, locus YJR075W, strain HOC1, stronger effect = lower value 1.01 | S. cerevisiae deletion strains, locus YKL009W, strain mrt4, stronger effect = lower value 0.959 | S. cerevisiae deletion strains, locus YKL068W, stronger effect = lower value 0.98 | S. cerevisiae deletion strains, locus YKL085W, strain MDH1 (second series), stronger effect = lower value 0.981 | S. cerevisiae deletion strains, locus YKL085W, strain MDH1, stronger effect = lower value 0.981 | S. cerevisiae deletion strains, locus YKL190W, strain CNB1, stronger effect = lower value 1 | S. cerevisiae deletion strains, locus YKR001C, strain vps1, stronger effect = lower value 0.966 | S. cerevisiae deletion strains, locus YLR039C, strain RIC1, stronger effect = lower value 0.994 | S. cerevisiae deletion strains, locus YLR058C, strain SHM2, stronger effect = lower value 0.993 | S. cerevisiae deletion strains, locus YLR102C, strain apc9, stronger effect = lower value 0.983 | S. cerevisiae deletion strains, locus YLR262C, strain YPT6, stronger effect = lower value 1 | S. cerevisiae deletion strains, locus YLR268W, strain sec22, stronger effect = lower value 0.995 | S. cerevisiae deletion strains, locus YLR330W, strain CHS5, stronger effect = lower value 0.994 | S. cerevisiae deletion strains, locus YLR342W, strain FKS1 (second series), stronger effect = lower value 0.991 | S. cerevisiae deletion strains, locus YLR371W, strain rom2, stronger effect = lower value 0.961 | S. cerevisiae deletion strains, locus YLR418C, strain cdc73, stronger effect = lower value 1.05 | S. cerevisiae deletion strains, locus YML016C, strain PPZ1, stronger effect = lower value 1 | S. cerevisiae deletion strains, locus YML032C, strain rad52, stronger effect = lower value 0.951 | S. cerevisiae deletion strains, locus YML124C, strain tub3, stronger effect = lower value 0.974 | S. cerevisiae deletion strains, locus YMR078C, strain ctf18, stronger effect = lower value 0.945 | S. cerevisiae deletion strains, locus YMR223W, strain ubp8, stronger effect = lower value 0.975 | S. cerevisiae deletion strains, locus YMR263W, strain SAP30, stronger effect = lower value 1.02 | S. cerevisiae deletion strains, locus YMR307W, strain GAS1, stronger effect = lower value 0.977 | S. cerevisiae deletion strains, locus YNL067W, strain RPL9B, stronger effect = lower value 1.02 | S. cerevisiae deletion strains, locus YNL128W, strain TEP1, stronger effect = lower value 1.01 | S. cerevisiae deletion strains, locus YNL153C, strain GIM3, stronger effect = lower value 1.02 | S. cerevisiae deletion strains, locus YNL233W, strain BNI4, stronger effect = lower value 1.02 | S. cerevisiae deletion strains, locus YNL250W, strain rad50, stronger effect = lower value 0.984 | S. cerevisiae deletion strains, locus YNL271C, strain bni1, stronger effect = lower value 0.988 | S. cerevisiae deletion strains, locus YNL298W, strain CLA4, stronger effect = lower value 0.963 | S. cerevisiae deletion strains, locus YNL307C, strain MCK1, stronger effect = lower value 0.967 | S. cerevisiae deletion strains, locus YNL322C, strain KRE1, stronger effect = lower value 0.998 | S. cerevisiae deletion strains, locus YNR052C, strain pop2, stronger effect = lower value 0.958 | S. cerevisiae deletion strains, locus YOL006C, strain TOP1, stronger effect = lower value 1.03 | S. cerevisiae deletion strains, locus YOL012C, strain htz1 1.08 | S. cerevisiae deletion strains, locus YOL147C, strain pex11, stronger effect = lower value 0.982 | S. cerevisiae deletion strains, locus YOR061W, strain CKA2, stronger effect = lower value 1.01 | S. cerevisiae deletion strains, locus YOR069W, strain VPS5, stronger effect = lower value 1 | S. cerevisiae deletion strains, locus YOR136W, strain idh2, stronger effect = lower value 0.983 | S. cerevisiae deletion strains, locus YOR144C, strain elg1, stronger effect = lower value 0.965 | S. cerevisiae deletion strains, locus YOR184W, strain ser1, stronger effect = lower value 0.921 | S. cerevisiae deletion strains, locus YOR316C, strain cot1, stronger effect = lower value 0.974 | S. cerevisiae deletion strains, locus YPL055C, strain LGE1, stronger effect = lower value 1.02 | S. cerevisiae deletion strains, locus YPL241C, strain CIN2, stronger effect = lower value 0.996 | S. cerevisiae deletion strains, locus YPR119W, strain clb2, stronger effect = lower value 0.985 | S. cerevisiae deletion strains, locus YPR141C, strain kar3, stronger effect = lower value 0.974 | S. cerevisiae deletion strains, locus YPR163C, strain tif3, stronger effect = lower value 0.964 | S. cerevisiae deletion strains, locus YPR167C, strain met16, stronger effect = lower value 0.988 | S. cerevisiae deletion strains, strain wtn01, stronger effect = lower value 0.994 | S. cerevisiae strains, strain wild type, stronger effect = lower value 1
